The list is not random: actives were taken first. Their share in the collection is about 5.7%.
HepG2 tox = HepG2 cytotoxicity, counter-screen for TGF-b inhibitors. HepG2 CAGA-GFP viability, ATP luminescence, 18 h. Potency, µM (top dose mostly 46.1 µM), for inactives: at the top dose activity change, negative = cytotoxicity, actives largely listed as cytotoxic. 0.76% of 410,000 active. AID 588856; note: potency is the fitted concentration of half-maximal effect
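HepG2 CAGA-GFP cells (1000/well, DMEM with 1% FBS) received compound, then TGF-beta at 500 pg/mL final, and were incubated 18 hours at 37 degrees C. Viability was read by CellTiter-Glo luminescence. Media-only wells were set as complete cell-killing and DMSO as no toxicity.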
ATXN2 expr inh = ATXN2 expression inhibition; HEK-293 ATXN2-luciferase reporter, luminescence, 24 h; Potency, µM (doses to about 57 µM), inactives show top-dose activity change, negative = inhibition, actives largely listed as inhibitors; 0.72% of 360,000 active; note: potency is the fitted concentration of half-maximal effect; % is set by controls: 0 for no effect and ±100 for the full control effect; nearly all actives have a fitted effect of over 55% in size
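qHTS (up to 57 uM final) was run with 24 h compound exposure of reporter cells at 37 °C. Each well was multiplexed: SteadyGlo luminescence measured ATXN2-luciferase expression after a fluorogenic Gly-Phe-AFC viability readout (25 uM final).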
ATXN viability = reduces viability in counter-screen for ATXN expression inhibitors; S2 cells (HEK-293 line with an ATXN2-luciferase reporter) viability, CellTiter-Fluor protease fluorescence, 24 h; Potency, µM (highest dose often 56.7 µM), actives largely listed as cytotoxic; 0.49% of 400,000 active; note: potency is the fitted concentration of half-maximal effect; nearly all actives have a fitted effect of over 40% in size
IL-1B inflam inh = inhibitors of inflammasome signaling (IL-1 beta secretion) | THP-1 LPS/ATP IL-1B secretion, AlphaLISA, 16 h; stronger effect = lower value | activity change, % at 57.5 µM | 4.7% of 360,000 active | AID 743279; in the data active = activity change below about -50%; inconclusive = mostly about -30% to -49%; note: % is set by controls: 0 for no effect and ±100 for the full control effect
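THP-1 cells pretreated 1 hr with compounds (up to 57.5 uM final), then stimulated with LPS (250 ng/mL final) plus ATP (1.25 mM final); secreted IL-1B measured by AlphaLISA after 16 hr, decreased signal indicating inhibition.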
TGFb inhibitor = blocks TGF-b signaling. 1.2% of 410,000 active. HepG2 CAGA-GFP TGF-b/SMAD3 reporter, GFP fluorescence, 18 h; TGF-beta stimulated, 500 pg/mL final. Potency, µM (titrated, usually from 46.1 µM), for inactives: at the highest dose activity, negative = inhibition, most hits filed as inhibitors; note: potency is the fitted concentration of half-maximal effect; % is set by controls: 0 for no effect and ±100 for the full control effect; nearly all actives have a fitted effect of over 65% in size
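Read-out: total well GFP (ex488/em500-530) summed from mean per-cell fluorescence. Cells: HEPG2 CAGA-GFP, 1% FBS DMEM, 18 h at 37 degrees C with 500 pg/mL final TGF-beta. Unstimulated wells served as the full-inhibition control; stimulated DMSO wells = 0%.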
* marks the source's active call; other numbers are inactive results; i = inactive; ? = inconclusive; / = not tested or not shown. Unless noted, calls come from the whole dose curve; as a rule, active = well fitted curve in the direction sought with a large enough effect; inconclusive = small, poorly fitted or top-dose-only effect, or another doubt; inactive = no such curve, though single readings can be large; an effect the other way counts as inactive or inconclusive.

SMILES	HepG2 tox	ATXN2 expr inh	ATXN viability	IL-1B inflam inh	TGFb inhibitor
Cc1ccc(N2CC(NC(=O)Cc3cccs3)CC2=O)cc1C (stereo unspecified)	0.8%	/	/	/	2.2%
Cc1nn(-c2cc(C(F)(F)F)ccc2Cl)c2nc(C(F)(F)F)[nH]c(=O)c12	6.0%	-1.1%	?	13.7	?
CCN(CC)CCNC(=O)C(Cl)=C1C(Cl)=C(Cl)C(Cl)=C1Cl	-46.8%	?	/	-100.3*	?
CCOC(=O)/C(=C/c1ccc(OC(=O)c2ccncc2)cc1)C(C)=O	-2.0%	-10.7%	i	0.0	-7.8%
CC1Cc2ccccc2N1S(=O)(=O)c1cnc(Cl)c(Br)c1 (stereo unspecified)	2.5%	-9.5%	i	-69.9*	-1.0%
O=C(/C=C/c1cccc2ccccc12)c1ccncc1	11.2µM*	?	i	-82.5*	11.2µM*
Cc1ccc(CCNC(=O)Cn2c(-c3cccs3)cc3ccccc32)cc1	-15.9%	-4.6%	i	/	1.0%
CCOC(=O)COc1ccc2c(C)c(CCN(CC)CC)c(=O)oc2c1	/	/	i	/	/
CCOc1ccc(-c2nonc2NC(=O)c2oc3ccc(F)cc3c2C)cc1	-16.0%	-16.4%	?	/	?
O=C(Nc1ccc(SC(F)F)cc1)c1cc(-c2ccc3c(c2)OCCO3)on1	-25.2%	6.1%	i	/	?
COC(=O)c1ccccc1NC(=O)c1nc(S(=O)(=O)Cc2cccc(C)c2)ncc1Cl	3.9%	/	/	/	-3.4%
CC(C)CCNS(=O)(=O)c1ccc(N2CCCCS2(=O)=O)cc1	-53.2%	-15.6%	i	/	?
O=[N+]([O-])c1ccc(CNc2cccc(Cl)c2)s1	-4.0%	-28.7%	i	-95.2*	?
Cc1[nH]c2ccccc2c1C(C[N+](=O)[O-])c1ccco1 (stereo unspecified)	-13.5%	3.9%	i	4.3	-15.0%
Cc1ccccc1C(=O)N1CCN(c2ccc(NC(=O)c3ccc4c(c3)OCO4)cc2)CC1	-0.8%	/	i	-131.5*	-6.5%
CCCN1C(=O)C(=O)c2cc(Cl)ccc21	-77.5%	?	?	121.8	12.6µM*
COc1cc(CNC(C)(C)CO)cc(Br)c1OCc1ccc(Cl)cc1	-108.3%	-10.1%	i	-114.4*	?
COc1ccccc1/C=C/C(=O)Oc1cccc2cccnc12	10µM*	/	?	0.0	7.94µM*
CC(=O)Nc1ccccc1-c1nc2ccccc2n(CC(=O)c2ccc(Br)cc2)c1=O	-10.4%	-8.7%	i	/	-0.1%
CCOc1ccc(C(O)(c2ccccc2)C(CN2CCCC2)c2ccccc2)cc1 (stereo unspecified)	-9.8%	-27.6%	i	-60.9*	-0.4%
COc1cccc(NC(=O)CN(C)C(=O)CNC(=O)c2ccc3ccccc3c2)c1	6.4%	12.7%	i	-99.8*	?
Cc1cc(C)c2c(n1)sc1c(N3CCN(CCO)CC3)ncnc12	-5.6%	-16.6%	i	-77.4*	3.0%
COc1ccc(NC(=O)NCCN2CCN(c3cc(OC)ccc3OC)CC2)cc1	-1.5%	-17.5%	?	-21.6	-0.8%
Cc1ccc(S(=O)(=O)n2ccc3cccnc32)cc1	0.6%	6.3%	i	?	-3.3%
COc1ccc(Nc2nc3c(S(=O)(=O)c4ccc(Br)cc4)nnn3c3ccsc23)c(OC)c1	-6.4%	/	/	/	18.3%
COc1ccc(-c2cc(NC(C)=O)c3ncc(-c4ccccc4)n3c2)c(OC)c1	2.7%	-3.7%	i	-25.8	?
Cc1ccc(CNC(=O)c2nc(S(=O)(=O)Cc3ccc(C)cc3)ncc2Cl)cc1	-50.2%	5.5%	i	/	?
CCc1ccc2nc(N(CCCN(C)C)C(=O)c3ccc(C(=O)c4ccccc4)cc3)sc2c1	-92.1%	?	?	-61.4*	?
